JMJD2A Tudor: blocks the human JMJD2A Tudor domain. O75164. AlphaScreen JMJD2A-Tudor / H3K4me3 peptide binding. Potency, µM (series often up to 114 µM), usual class: inhibitors. actives 4.4% (n = 390,000); note: nearly all actives have a fitted effect of over 50% in size
Target sequence (O75164 whole entry, looked up, the tested form may be a part): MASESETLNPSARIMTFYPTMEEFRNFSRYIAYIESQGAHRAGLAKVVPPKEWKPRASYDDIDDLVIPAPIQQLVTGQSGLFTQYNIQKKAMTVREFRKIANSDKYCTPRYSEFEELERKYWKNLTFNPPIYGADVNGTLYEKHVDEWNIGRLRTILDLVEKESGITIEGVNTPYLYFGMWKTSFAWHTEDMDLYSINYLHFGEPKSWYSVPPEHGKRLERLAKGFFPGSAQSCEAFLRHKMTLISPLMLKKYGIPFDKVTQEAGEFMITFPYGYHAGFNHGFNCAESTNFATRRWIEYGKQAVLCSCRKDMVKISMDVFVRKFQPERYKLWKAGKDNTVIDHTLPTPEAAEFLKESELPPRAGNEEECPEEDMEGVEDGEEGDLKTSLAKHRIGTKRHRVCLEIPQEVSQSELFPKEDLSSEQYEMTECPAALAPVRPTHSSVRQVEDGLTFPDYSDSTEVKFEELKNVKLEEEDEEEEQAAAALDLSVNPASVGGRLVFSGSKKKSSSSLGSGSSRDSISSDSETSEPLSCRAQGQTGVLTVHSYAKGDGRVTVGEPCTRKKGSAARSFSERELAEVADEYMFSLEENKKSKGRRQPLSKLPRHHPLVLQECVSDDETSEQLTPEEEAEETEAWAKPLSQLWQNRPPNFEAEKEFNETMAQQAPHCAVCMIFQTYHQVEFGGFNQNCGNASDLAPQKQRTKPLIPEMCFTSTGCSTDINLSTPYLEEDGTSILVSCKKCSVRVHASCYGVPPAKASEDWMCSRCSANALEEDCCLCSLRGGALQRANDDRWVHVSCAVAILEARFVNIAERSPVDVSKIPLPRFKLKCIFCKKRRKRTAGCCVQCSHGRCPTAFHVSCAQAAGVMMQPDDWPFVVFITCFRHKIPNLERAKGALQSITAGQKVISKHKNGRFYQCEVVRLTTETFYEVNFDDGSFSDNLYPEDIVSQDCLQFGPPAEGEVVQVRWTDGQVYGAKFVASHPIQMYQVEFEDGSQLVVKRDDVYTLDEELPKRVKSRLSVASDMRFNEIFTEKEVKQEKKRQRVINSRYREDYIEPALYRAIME
BAZ2B block: inhibitors of human BAZ2B bromodomain | Q9UIF8 | AlphaScreen BAZ2B-H3K14Ac peptide displacement | AID 504333 | actives 4.4% (n = 360,000) | Potency, µM (series often up to 114 µM), usual class: inhibitors; note: nearly all actives have a fitted effect of over 60% in size
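AlphaScreen displacement of biotin-H3(5-23)K14Ac peptide (50 nM final) from BAZ2B (50 nM final) in PBS pH 7.4, 0.01% Tween-20; complex preformed 30 min RT, then compounds (top 110 uM) 30 min RT, beads 20 min dark.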
HP1b binding inh: HP1-beta chromodomain-methylated histone interaction inhibition; P83916; AlphaScreen HP1-beta / biotin-H3K9me3 peptide binding; Potency, µM (titrated, usually from 114 µM), hits mostly inhibitors; actives 0.56% (n = 390,000); note: nearly all actives have a fitted effect of over 70% in size
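AlphaScreen: HP1-beta (50 nM) preformed 30 min with biotin-H3(1-18)K9me3 peptide (50 nM) in PBS pH 7.4, 0.01% Tween-20. Compound added for 30 min at RT, then streptavidin donor/nickel chelate acceptor beads (10 ug/mL) for 30 min.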
G9a block: blocks human histone lysine methyltransferase G9a | G9a H3K9 monomethylation, AlphaScreen, 2 h | Potency, µM (series often up to 102 µM), most hits filed as inhibitors | actives 8.8% (n = 350,000) | Q96KQ7 | AID 504332; note: nearly all actives have a fitted effect of over 75% in size
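Chemiluminescent proximity detection of H3K9 monomethylation, read after 10 min bead incubation in the dark. Reaction: 20 nM G9a, 500 nM biotin-H3K9 peptide, 20 uM SAM cofactor, 2 h, room temperature, following 15 min enzyme-compound preincubation.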
Sfp PPTase inh: inhibitors of Bacillus subtilis Sfp phosphopantetheinyl transferase; Q9F4F7; Biochemical Sfp PPTase activity, qHTS; Potency, µM, usual class: inhibitors; actives 3.5% (n = 310,000);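 note: the enzyme is Sfp with the accession as filed and its product quenches rhodamine fluorescence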
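Buffer: 50 mM Hepes-Na pH 7.6, 10 mM MgCl2, 0.01% Nonidet P-40, 0.01% BSA. Enzyme 15 nM, pre-exposed to compound 15 min; substrates then added and fluorescence change tracked over 30 min.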
Each line names hits and unclear results; the compound was inactive in the other large screens. Compounds with a hit are over-represented: about 12% of the library has one in this group of screens. Calls come from the whole dose curve; as a rule, active = well fitted curve in the direction sought with a large enough effect; inconclusive = small, poorly fitted or top-dose-only effect, or another doubt; inactive = no such curve, though single readings can be large; an effect the other way counts as inactive or inconclusive.

Cc1onc(-c2c(F)cccc2Cl)c1C(=O)N(C)CCc1ccccn1	none
CN(C)c1ccc(NS(=O)(=O)c2ccc(Cl)cc2)cc1	JMJD2A Tudor 56µM, BAZ2B block 45µM, HP1b binding inh inconclusive, G9a block 3.5µM
CC1(C)SCC(C(=O)O)NC1=O (configuration not stated)	none
CCCCn1c(N)nc2ccccc21	none
CC1CCCC(C)N1C(=O)COC(=O)CNC(=O)c1ccc(Cl)cc1Cl (configuration not stated)	none (no result: Sfp PPTase inh)
Cc1noc(C)c1C(=O)N1CCC2(CCCN(C(=O)Nc3ccccc3)C2)CC1	none (no result: JMJD2A Tudor, BAZ2B block, HP1b binding inh)
Cc1ccc(NC(=O)c2ccc(F)cc2F)cc1	none (no result: BAZ2B block, G9a block, Sfp PPTase inh)
CC1CCc2c(sc3ncn(CC(=O)N4CCCCC4)c(=O)c23)C1 (configuration not stated)	none (no result: G9a block)
CC(Oc1ccccc1)C(=O)Nc1cccc(-c2cn3cccnc3n2)c1 (configuration not stated)	none (no result: Sfp PPTase inh)
COc1ccccc1NC(=O)CN1CCN(CC(=O)Nc2ccc(S(N)(=O)=O)cc2)CC1	G9a block 45µM
CC(=O)c1c(C)[nH]c(C(=O)OCC(=O)Nc2ccc3c(c2)OCCO3)c1C	none (no result: BAZ2B block, G9a block, Sfp PPTase inh)
O=C(Nc1cccc(-c2nc3ccccc3o2)c1)c1cccc2c(Cl)cccc12	none (no result: Sfp PPTase inh)
CCCSc1ncc(Cl)c(C(=O)N(Cc2ccc(N(C)C)cc2)C2CCS(=O)(=O)C2)n1 (configuration not stated)	JMJD2A Tudor 56µM, BAZ2B block 22µM, G9a block inconclusive (no result: Sfp PPTase inh)
c1cncc(-c2nn3cnnc3s2)c1	none
O=C(N/N=C/C(Br)=C\c1ccccc1)c1ccc2nc[nH]c2c1	Sfp PPTase inh 50µM
CC(C)(C)N=C1NN=C(c2ccc(Cl)cc2)CS1	JMJD2A Tudor inconclusive, BAZ2B block inconclusive
CCSc1ncccc1-c1nc2ccccc2[nH]1	none (no result: HP1b binding inh)
Cc1cc(=O)oc(C)c1C(=O)N1CCN(C(c2ccccc2)c2ccccc2)CC1	G9a block 50µM
Cc1ccc(C2(C(F)(F)F)NC(=O)N3N=C4CCCCCN4C3=C2C#N)cc1 (configuration not stated)	none
CCN(CC)S(=O)(=O)c1ccc(C(=O)NCC2(N3CCOCC3)CCCCC2)cc1	none (no result: Sfp PPTase inh)
O=S(=O)(O)c1cc(O)c(N=Nc2ccc(O)cc2O)c2ccccc12	JMJD2A Tudor 3.5µM, HP1b binding inh inconclusive (no result: BAZ2B block, G9a block, Sfp PPTase inh)
O=C(Nc1cccc(Cl)c1)Nc1ccccc1C(=O)O	G9a block inconclusive
CC1CN(C2CCN(C(=O)c3ccccc3)CC2)CC(C)O1 (configuration not stated)	JMJD2A Tudor 1.26µM, BAZ2B block 56.2µM, HP1b binding inh inconclusive, G9a block 2.51µM
O=c1cc(-c2ccc(O)cc2)oc2cc(O[C@H]3OC(CO)C(O)C(O)C3O)cc(O)c12 (some centres not stated)	none (no result: JMJD2A Tudor, BAZ2B block, HP1b binding inh)
CCOC(=O)c1c(NC(=S)Nc2cc([N+](=O)[O-])ccc2OC)sc2c1CCCCC2	BAZ2B block inconclusive, G9a block inconclusive, Sfp PPTase inh 22µM (no result: JMJD2A Tudor, HP1b binding inh)
O=C(NCCSCc1ccccc1)C1CCN(S(=O)(=O)Cc2ccccc2)CC1	none (no result: Sfp PPTase inh)
CN1CCN(Cc2c(O)ccc3cc(Br)ccc23)CC1	JMJD2A Tudor inconclusive, G9a block 5µM (no result: BAZ2B block)
Cc1ccc(Cl)cc1N1CCN(S(=O)(=O)c2cn(C)c(C)n2)CC1	JMJD2A Tudor 56µM (no result: Sfp PPTase inh)
CCCn1c(CNC(=O)c2ccccc2)nc2ccccc21	none
COc1ccc(NC(=O)CSc2nccn2-c2cccc(OC)c2)cc1	JMJD2A Tudor inconclusive, BAZ2B block inconclusive, G9a block inconclusive
Cn1c(Cn2c3ccccc3c3ccccc32)n[nH]c1=S	G9a block 7.94µM
CC(=O)N1CCN(c2ccc(NC(=O)c3ccc(Cl)cc3)cc2)CC1	none
COc1cccc(-c2nc(SCc3cc(=O)c4cc(Cl)ccc4[nH]3)n[nH]2)c1	none (no result: Sfp PPTase inh)
Cc1ccc(CNC(=O)CSc2c3c(nc4cc(Cl)ccc24)CCCC3)o1	JMJD2A Tudor inconclusive, G9a block inconclusive, Sfp PPTase inh 18µM
CCc1nnc(NC(=O)c2ccc(S(=O)(=O)N(C)c3ccccc3)cc2)o1	JMJD2A Tudor 25.1µM (no result: BAZ2B block)
Cc1[nH]c2ccc(-c3n[nH]c(=S)n3Cc3ccccc3)cc2c1C	JMJD2A Tudor inconclusive, BAZ2B block inconclusive, G9a block 7.94µM
O=C(CN1C(=O)S/C(=C\c2ccc(-c3cc(C(=O)O)ccc3Cl)o2)C1=O)Nc1ccc2c(c1)OCO2	BAZ2B block 8.9µM, G9a block inconclusive (no result: JMJD2A Tudor, HP1b binding inh)
Cc1ccc(S(=O)(=O)Cn2nnnc2CN2CCN(C(=O)c3ccco3)CC2)cc1	none
O=C(c1ccco1)N1CCN(C(c2ccc(Cl)cc2)c2nnnn2CC2CCCO2)CC1 (configuration not stated)	JMJD2A Tudor 79µM, BAZ2B block inconclusive, Sfp PPTase inh 56µM
COc1ccc(C(=O)COC(=O)c2ccccc2O)c(OC)c1	JMJD2A Tudor inconclusive, BAZ2B block 50µM (no result: Sfp PPTase inh)
O=c1oc2cc(O)ccc2cc1-c1ccc2c(c1)OCCO2	none (no result: JMJD2A Tudor, BAZ2B block, HP1b binding inh, G9a block)
COc1cc2[nH]c(=S)nc(NC3CCCC3)c2cc1OC	G9a block 32µM (no result: JMJD2A Tudor, HP1b binding inh)
CCOc1cc2[nH]c(=S)n(Cc3ccc(C(=O)NCCCN(CC)CC)cc3)c(=O)c2cc1OCC	JMJD2A Tudor inconclusive, G9a block 35.5µM
COCc1cc(C)nc(OCC(=O)N/N=C/c2ccccc2O)c1C#N	BAZ2B block 79µM
CC(=O)C1=C(O)C(=O)N(CCCN2CCOCC2)C1c1ccccc1[N+](=O)[O-] (configuration not stated)	BAZ2B block inconclusive, HP1b binding inh inconclusive, G9a block inconclusive
Cc1cc(C(=O)NP(=O)(N2CC(C)OC(C)C2)N2CC(C)OC(C)C2)c(C)n1C1CC1 (configuration not stated)	BAZ2B block inconclusive, G9a block 45µM
Cc1nn(C)c(Cl)c1S(=O)(=O)N[C@@H](c1ccccc1)[C@]1(C)C[C@H]1[C@@H](C)C(=O)Nc1ccc2ccccc2c1	G9a block 50µM
CCN1CCN(c2oc(COc3ccc(-c4ccccc4)cc3)nc2C#N)CC1	JMJD2A Tudor inconclusive, BAZ2B block 32µM, G9a block 40µM, Sfp PPTase inh inconclusive
COc1ccc(OC)c(CN2CCC(C(=O)N3CCOCC3)CC2)c1	JMJD2A Tudor 2.2µM, BAZ2B block inconclusive, HP1b binding inh inconclusive, G9a block 10µM
Cc1cnc(C=NNC(N)=S)c2cccc(N)c12	JMJD2A Tudor 50.1µM, HP1b binding inh inconclusive (no result: BAZ2B block, G9a block, Sfp PPTase inh)
COc1ccc2c(c1)cc(CNc1ccc(OC)c(OC)c1)c(=O)n2CC(=O)Nc1ccc(F)cc1	BAZ2B block inconclusive, G9a block 2.8µM (no result: Sfp PPTase inh)

Screening results as filed in PubChem.
